Data: publication PMC10726135, “HNF4α isoforms regulate the circadian balance between carbohydrate and lipid metabolism in the liver”
Over roughly 18,000 sequences, “log2 normalized intensity” has its median near 0.39; the highest 2% begin near 6.6. The sample holds the highest values, similar sequences and a random draw of the others, so the mix is not that of the screen.

Target: T1, HNF4alpha2 (COS-7 nuclear extract) (Homo sapiens, UniProt P41235 1-474)
T1 sequence: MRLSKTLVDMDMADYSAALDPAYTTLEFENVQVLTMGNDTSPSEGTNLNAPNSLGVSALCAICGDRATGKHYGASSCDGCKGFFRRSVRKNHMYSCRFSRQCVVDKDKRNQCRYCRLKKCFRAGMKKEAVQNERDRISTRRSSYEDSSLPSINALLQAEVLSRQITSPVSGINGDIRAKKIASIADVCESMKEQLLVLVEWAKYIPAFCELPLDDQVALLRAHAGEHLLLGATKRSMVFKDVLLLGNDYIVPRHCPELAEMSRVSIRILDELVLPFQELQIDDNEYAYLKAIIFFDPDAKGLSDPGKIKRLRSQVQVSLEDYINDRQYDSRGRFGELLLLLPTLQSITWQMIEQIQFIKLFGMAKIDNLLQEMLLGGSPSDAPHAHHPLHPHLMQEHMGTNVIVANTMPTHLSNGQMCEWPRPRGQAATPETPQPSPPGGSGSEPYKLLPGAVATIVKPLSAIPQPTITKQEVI
Assay: protein-binding microarray; COS-7 nuclear extract on double-stranded Agilent 4x180k PBM; binding buffer, salt, pH and temperature not given in the material; high values mean tight binding
Conditions: chain copies: 2; label: 3' end of strand 1 on the slide; dsDNA, one strand shown
Method in brief: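 Double-stranded oligonucleotides of ~60 nt, representing ~44,000 test sequences in quadruplicate, made up a custom Agilent SurePrint G3 4x180k array. Nuclear extracts from COS-7 cells transiently transfected by CaPO4 with a human HNF4α isoform expression vector were applied, and bound HNF4α was imaged at 2-µm resolution on an Agilent G2565CA scanner. Binding signal refers to the background-corrected, normalized gProcessedSignal output of Agilent software.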

| Sequence | binding signal [log2 normalized intensity] |
| --- | --- |
| GCACTGATAAGCGTATTTCAACCTTTGATCGCCTAGGGAGATTAGAGTATCGGTCGA | 7.8 |
| TCAGAGATCAAGATACAGGTCAGACCCTGGGCCTAGGGAGATTAGAGTATCGGTCGA | 0.993 |
| TAACTATGGTCACGCGGCCAAAATGTTCAGGCCTAGGGAGATTAGAGTATCGGTCGA | 0.22 |
| TGGGCCCACAGATGATCAAAGGTCAGTCTTGCCTAGGGAGATTAGAGTATCGGTCGA | 6.53 |
| CACACTGCAGCAAAACTTTAGGACTTTGAAGCCTAGGGAGATTAGAGTATCGGTCGA | 3.31 |
| AAGCCCTTCTTCTGGAGCCTCAGTAAGTTTGCCTAGGGAGATTAGAGTATCGGTCGA | 0.629 |
| ATAAGTTTTCTCATAAAACACCCACCTTGTGCCTAGGGAGATTAGAGTATCGGTCGA | -0.452 |
| CAGATGTTTCTGCAAGCACACTGTCCTGCTGCCTAGGGAGATTAGAGTATCGGTCGA | -0.824 |
| CTTCTTTGAAAGTTTGGTGGACTTTGGCCGGCCTAGGGAGATTAGAGTATCGGTCGA | 9.62 |
| GATCAAAGGTCGGTTTTAGGACAACATGAGGCCTAGGGAGATTAGAGTATCGGTCGA | 4.52 |
| GGAGACCACTGGTGTAAGCTCTGGAGTCCAGCCTAGGGAGATTAGAGTATCGGTCGA | 0.767 |
| GCCCCCGCAGACCCAGTCTTAGGGACTAAGGCCTAGGGAGATTAGAGTATCGGTCGA | 3.86 |
| ATCTCTAAGCTACTGAAAATGACCTTTGTTGCCTAGGGAGATTAGAGTATCGGTCGA | 6.11 |
| ACGCCCCACCCCCTCCACCCCTGCCTTTCAGCCTAGGGAGATTAGAGTATCGGTCGA | 6.39 |
| AGGATGGGCCATGACCTTTACCCCCATTTGGCCTAGGGAGATTAGAGTATCGGTCGA | 7.65 |
| CTCAGTCATACCACATGGATGGATTCAGATGCCTAGGGAGATTAGAGTATCGGTCGA | 0.259 |
| GGGCATGGACTTTGGAATTAAGGAGATTTGGCCTAGGGAGATTAGAGTATCGGTCGA | 4.96 |
| AGAAATGTTATCTCAGTAGACTAACGTATGGCCTAGGGAGATTAGAGTATCGGTCGA | 0.476 |
| CTAGTTAAGTCACTGGGCTGATGACCTTTGGCCTAGGGAGATTAGAGTATCGGTCGA | 6.19 |
| GTAATGACATGCAGTATGGGGACTTTGGACGCCTAGGGAGATTAGAGTATCGGTCGA | 5.99 |
| TATTTAGACTCAGCATGTCTTCTGACCTTTGCCTAGGGAGATTAGAGTATCGGTCGA | 6.51 |
| AATGACCTTTGTCCAGCTGTGCCGAGCCTGGCCTAGGGAGATTAGAGTATCGGTCGA | 4.02 |

| Sequence | binding signal [log2 normalized intensity] |
| --- | --- |
| TGACCTGGTACTATGACCTTTCACCTTTTAGCCTAGGGAGATTAGAGTATCGGTCGA | 6.99 |
| AACACTTACACCTGGGTGCTCCCTCCCCCTGCCTAGGGAGATTAGAGTATCGGTCGA | 4.36 |
| TTTCTCTTTTGACCTTTGGACTTTCACATTGCCTAGGGAGATTAGAGTATCGGTCGA | 10.5 |
| TTGTACTCAGTATGTGCTGACTGACTCCTGGCCTAGGGAGATTAGAGTATCGGTCGA | 0.992 |
| CCTTTGAGGAGGCCTTTCCTGACCCCTCCTGCCTAGGGAGATTAGAGTATCGGTCGA | 4.34 |
| CACCACTAGGAAACTGACCTTTGCTCATGAGCCTAGGGAGATTAGAGTATCGGTCGA | 6.73 |
| CAGCAGACTCAGAAAAATATGTGGACTTCAGCCTAGGGAGATTAGAGTATCGGTCGA | 2.49 |
| TCTCGGTCAAACCTTTGACCCTTTATAATCGCCTAGGGAGATTAGAGTATCGGTCGA | 5.95 |
| CGGGTGAAGGTTAAATAGCTCATTAAGCTTGCCTAGGGAGATTAGAGTATCGGTCGA | -0.974 |
| GTGCTCCCTCCCCCTGCATGAACCTTTGCTGCCTAGGGAGATTAGAGTATCGGTCGA | 3.19 |
| CCTGCATATCCTGACTGCTGACCTTTAAGCGCCTAGGGAGATTAGAGTATCGGTCGA | 4.85 |
| ATATCTATATGTTTACATATCACTGTACTCGCCTAGGGAGATTAGAGTATCGGTCGA | 2.08 |
| TACACCTGGGGGCTTCCCAACTCCATTATCGCCTAGGGAGATTAGAGTATCGGTCGA | -0.261 |
| CTGCCCTTTGGAACCTGCCCTCTGTCCCATGCCTAGGGAGATTAGAGTATCGGTCGA | 4.15 |
| CCACCCACACTGCAGCAAAACTTTAGGACTGCCTAGGGAGATTAGAGTATCGGTCGA | 0.141 |
| TTTGAAGCAAAGCCTTTGAGCAGATGGAAGGCCTAGGGAGATTAGAGTATCGGTCGA | 0.0298 |
| GCTGACCTTTGGTCTAAACCTACTTAGATCGCCTAGGGAGATTAGAGTATCGGTCGA | 4.25 |
| GTATTAACATGTAAATATGACCTTTGCTTTGCCTAGGGAGATTAGAGTATCGGTCGA | 6.44 |
| CGGCTTGCGTCCCCAGGTGAACTCAGTCCTGCCTAGGGAGATTAGAGTATCGGTCGA | 1.21 |
| CCCCTTCTTAACATCAGAAGTTGGACTTTGGCCTAGGGAGATTAGAGTATCGGTCGA | 7.59 |
| TCATTGATGAGTGACCTTTGACCTCAGAGAGCCTAGGGAGATTAGAGTATCGGTCGA | 9.89 |
